We go through 99 molecules from PubChem BioAssay AID1220 (Sanford-Burnham Center for Chemical Genomics, 2008).

Among all 190,000 compounds or so, about 1,300 (0.68%) were called active. Rule as the data show it: active = inhibition above about 50%; inactive = the rest. The entries come from a sample that favours actives as a whole.

Sequence of Mannose-6-phosphate isomerase (Homo sapiens) (P34949 whole entry, looked up): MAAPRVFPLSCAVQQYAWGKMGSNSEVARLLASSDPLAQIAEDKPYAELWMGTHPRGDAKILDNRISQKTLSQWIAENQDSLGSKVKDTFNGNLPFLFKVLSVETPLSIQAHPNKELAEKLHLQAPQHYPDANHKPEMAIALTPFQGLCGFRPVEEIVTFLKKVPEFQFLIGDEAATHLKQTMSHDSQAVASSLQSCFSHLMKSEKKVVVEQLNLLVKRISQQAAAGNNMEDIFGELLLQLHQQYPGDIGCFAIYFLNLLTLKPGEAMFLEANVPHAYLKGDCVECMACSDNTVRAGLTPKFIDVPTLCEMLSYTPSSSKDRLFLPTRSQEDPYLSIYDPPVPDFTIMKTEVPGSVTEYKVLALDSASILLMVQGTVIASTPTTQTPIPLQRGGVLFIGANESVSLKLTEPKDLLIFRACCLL

The test has as its target Mannose-6-phosphate isomerase (Homo sapiens) (UniProt P34949). The experiment in a line: human PMI inhibitors, high substrate, primary screen, biochemical, fluorescence intensity, high mannose 6-phosphate (AID 1220). The note with it: recombinant PMI enzyme, coupled fluorescence intensity; at 20 µM; stronger effect = higher value.
In the case of `COc1cc(NC(=O)C2=C(N3CCOCC3)/C(=C/c3ccc(Cl)cc3)CC2)cc(OC)c1OC`, the inhibition is 23.9% (inactive).
Regarding `CCc1cc(C(=O)Cc2cnn(-c3ccccc3)c2)c(O)cc1O`, the inhibition was 15.5% (inactive).
`CN(C)c1ccc(C(=O)/C=C/c2ccco2)cc1`: the inhibition is 38.7% (inactive).
As for `Cc1c(Br)c(=O)oc2c(Br)c(O)ccc12`, the figure is -8.7% (inactive).
Next, `COc1ccc(CCn2c(=O)[nH]c3cc(C(=O)NCCc4ccccc4)ccc3c2=O)cc1OC`: -2.6% (inactive).
As for `Cc1nn(C)c(Oc2ccc(Cl)cc2)c1C(=O)Nc1ccc(F)cc1F`, the figure is 1.9% (inactive); as for `CCOC(=O)N1CCN(S(=O)(=O)c2ccc(C(=O)Nc3ccc4c(c3)C(=O)NC4=O)cc2)CC1`, 14.7% (inactive).
`CC1Cc2ccccc2N1C(=O)CSc1nnc(-c2ccccc2)c(-c2ccccc2)n1` (centres undefined): the inhibition is 37.9% (inactive).
Next, `CC1CC2(CCCCC2)Nc2c1ccc1ccccc21` (centres undefined): -36.7% (inactive).
As for `CCc1nn(C(C)C(=O)Nc2cccc(C)c2C)c(=O)c2cc3occc3n12` (centres undefined), the figure is 6.9% (inactive); as for `Cc1ccccc1-n1c(SC/C(O)=C(\C#N)c2nc3ccccc3[nH]2)nnc1-c1ccncc1`, 20.6% (inactive).
Next, `CCOc1cc(N2CCOCC2)c(OCC)cc1NC(=O)CSc1ncn[nH]1`: 53% (active); `COC(=O)c1sccc1NC(=S)Nc1cc(OC)ccc1OC`: 41.2% (inactive); `Cc1csc2cc(-c3cccc([N+](=O)[O-])c3)c(-c3cccc([N+](=O)[O-])c3)c[n+]12`: 4.9% (inactive).
In the case of `COc1cc2c(cc1O)CC[n+]1cc3c(OC)c(OC)ccc3cc1-2`, the inhibition was 39.9% (inactive).
As for `N/C(=N\OS(=O)(=O)c1ccccc1)c1ccccn1`, the figure is -4.5% (inactive); as for `CN1CCN(C(=O)C2=C[C@@H](c3ccc(C(F)(F)F)cc3)C[C@@H](OCCCCO)O2)CC1`, 1.4% (inactive); as for `Clc1ncc(CSc2ccccc2)s1`, -2.5% (inactive).
As for `C=CCn1c(SCC(=O)Nc2ccccc2)nnc1-c1cccc(S(=O)(=O)N2CCOCC2)c1`, the figure is 3.2% (inactive); as for `Nc1nonc1N1CCCCC1`, 13.1% (inactive); as for `Cc1oc2c(c1C(=O)O)C(=O)c1ccccc1C2=O`, -9.6% (inactive).
Turning to `COc1cc(NC(=S)Nc2cccc(C)n2)cc(OC)c1OC`, the inhibition is -3.5% (inactive).
As to `CCCCCCOC1(c2ccccc2)OC(=O)c2ccccc21` (centres undefined), the inhibition is 11.5% (inactive).
Next, `O=C1c2ccccc2-c2nccnc21`: 6.6% (inactive).
As for `COc1ccc(-c2nc(N3CCCC3)[nH]c(=O)c2C#N)cc1`, the figure is -5.5% (inactive).
As for `CCOC(=O)c1ccc(NC2=CC(=O)C(=O)c3ccccc32)cc1`, the figure is 57.3% (active).
As for `COc1ccc(C(=O)OCC(=O)N2C(C)CCCC2C)cc1[N+](=O)[O-]` (centres undefined), the inhibition is -0.8% (inactive).
On to `O=C1C2C3C=CC(C3)C2C(=O)N1c1ccccc1OS(=O)(=O)c1ccccc1` (centres undefined), for which the inhibition was -5% (inactive).
On to `COc1ccc(C(=O)ON=C2C=C(C)C(=O)C(C)=C2)cc1`, for which the inhibition is 40.1% (inactive).
As for `Cn1c(-c2ccccc2)cc(=O)c2ccccc21`, the figure is 2% (inactive); as for `COc1ccc(-c2cc(C(=O)Nc3c(C)nn(Cc4ccc(Cl)cc4)c3C)no2)cc1`, 1.1% (inactive); as for `CC(=O)c1ccc(N2CCN(c3ccc(C(N)=O)cc3[N+](=O)[O-])CC2)cc1`, -10.4% (inactive).
As for `Cc1ccc(S(=O)OCC(=O)Nc2cc(Cl)ccc2N2CCOCC2)cc1` (centres undefined), the figure is 52% (active); as for `Fc1ccccc1NC(=S)Nc1cccc2cnccc12`, 9.4% (inactive).
Take `COc1cc(Br)c(S(=O)(=O)Nc2c(C)n(C)n(-c3ccccc3)c2=O)cc1OC`: the inhibition was -1.6% (inactive).
With `CN1CCN(C(c2ccccn2)c2cc(Cl)c3cccnc3c2O)CC1` (centres undefined), the inhibition was 43.8% (inactive).
In the case of `Cn1nnnc1NCc1ccc(Cl)cc1`, the inhibition was -7.1% (inactive).
As for `CCOc1cc(NC(=S)Nc2cccc(OC)c2)c(OCC)cc1NC(=O)C(C)C`, the figure is 45.4% (inactive); as for `Cc1c(Cl)c([N+](=O)[O-])nn1CCCC(=O)N1CCN(c2ccccc2)CC1`, -19.1% (inactive).
Next, `CCSC1=NCCN1S(=O)(=O)c1ccccc1`: 7.2% (inactive).
As for `Nn1c(SCc2ccccc2)nc2c(cnn2-c2ccccc2)c1=O`, the inhibition was 4.9% (inactive).
Next, `CCN(CC)c1ccc(/C=N/N2CCN(Cc3cccc4ccccc34)CC2)c(O)c1`: 30.7% (inactive); `CCCN1CCN(CCCNC(=S)Nc2ccc(OC)cc2)CC1`: 6.6% (inactive); `CC(=O)Nc1ccc(S(=O)(=O)Oc2ccc3c(c2)C(C)=CC(C)(C)N3)cc1`: 29.5% (inactive).
Next, `CCCNC(=O)/C=C/c1ccc(S(=O)(=O)Nc2ccccc2OC)cc1`: -3.6% (inactive); `CCCCCn1c(NC(=O)c2ccco2)c(S(=O)(=O)c2ccc(C)cc2)c2nc3ccccc3nc21`: 50.2% (active).
As for `O=C(COC(=O)/C=C/c1ccccc1[N+](=O)[O-])NCC(F)(F)F`, the figure is -8.8% (inactive).
As to `CCCn1c(CCc2ccccc2)n[nH]c1=S`, the inhibition is 2.6% (inactive).
Next, `CN(CCO)c1cc(N2CCCCC2)c2nonc2c1[N+](=O)[O-]`: 42.4% (inactive); `CCOC(=O)N1CCN(Cc2c(NC(=O)c3ccco3)sc(C)c2C)CC1`: 3.6% (inactive).
Next, `NC(=O)c1c(NC(=S)Nc2ccc(F)cc2)sc2c1CCCC2`: 2.3% (inactive); `NC(=O)C1=C[C@@H](c2ccc(C(F)(F)F)cc2)C[C@@H](OCc2ccc(CO)cc2)O1`: 61.6% (active).
Next, `N#C/C(=C\c1cn(Cc2ccccc2)c2ccccc12)C(=O)NCc1ccco1`: 15.2% (inactive).
Take `Cc1ccc(-c2csc(NC(=O)COc3ccc(N(C)S(=O)(=O)c4ccc(C)cc4)cc3)n2)cc1`: the inhibition was 8.1% (inactive).
As for `CC(C)c1ccc(NC(=O)C(c2ccc3c(c2)OCO3)N2CCCCC2)cc1` (centres undefined), the figure is 10.5% (inactive); as for `CCCCCOC(=O)CSc1nc2c(c(=O)[nH]c(=O)n2C)n1CCc1ccccc1`, 107% (active).
On to `COc1ccc(CCNC(=O)C(=O)NCC2OCCN2S(=O)(=O)c2ccc(Br)cc2)cc1OC` (centres undefined), for which the inhibition was -12.7% (inactive).
As for `COc1cc([C@H](Cc2ccccc2)NC(C)=O)oc(=O)c1`, the figure is 53.9% (active); as for `Nc1ccc(N2CCCCC2)c(Cl)c1`, 2.9% (inactive); as for `COc1ccc(CCNC(=O)CN2C(=O)NC(C)(c3ccc([N+](=O)[O-])cc3)C2=O)cc1` (centres undefined), -0.6% (inactive).
As for `CCCCc1nnc(NC(=O)C2CCCO2)s1` (centres undefined), the inhibition is 4.7% (inactive).
As for `O=C1S/C(=C/c2ccc(N3CCOCC3)o2)C(=O)N1Cc1ccc(F)cc1`, the figure is 45.3% (inactive); as for `COc1ccc2c(c1)Cc1sc(NC(=O)c3cccnc3)nc1-2`, 64.2% (active).
For the molecule `COc1ccc(C(=O)Nc2cccc(C(C)=O)c2)cc1OC`, the inhibition was -4.1% (inactive).
As for `O=C1C(=Cc2ccco2)C(=O)c2ccccc21`, the figure is -11.7% (inactive).
Next, `Nc1ccc2c(C(F)(F)F)cc(C(F)(F)F)nc2n1`: 53.7% (active); `Oc1ccc(CN2CCC(Cc3ccccc3)CC2)c2cccnc12`: 46.2% (inactive); `CC(C)=CCN1CCN(Cc2cnc(N3CCOCC3)s2)CC1CCO` (centres undefined): -6.5% (inactive).
Take `COC(=O)C1CCN(Cc2ccc(OCCCN3CCN(c4ccc([N+](=O)[O-])cc4)CC3)cc2)CC1`: the inhibition was 14% (inactive).
Take `CN1C(=O)C(Cl)(Cl)C(=O)c2ccccc21`: the inhibition is 68.4% (active).
Next, `CCN(CC)C(=O)C1=C(C)Nc2nnnn2C1c1cccnc1` (centres undefined): 6.1% (inactive).
Next, `COc1cccc(NC(=O)c2ccncc2)c1`: 6% (inactive).
As to `COC(=O)C1=C(C)N(Cc2ccc(C)cc2)C(=O)/C1=C\c1ccc(O)c(OC)c1`, the inhibition was 58.7% (active).
As for `CC1(C)CC(=O)CC(C2(O)C(=O)N(Cc3ccccc3)c3ccccc32)O1` (centres undefined), the figure is 0.6% (inactive).
`O=C1NC(c2ccc(-c3ccccc3[N+](=O)[O-])o2)C(C(=O)c2ccc(Cl)cc2)C(O)(C(F)(F)F)N1` (centres undefined): the inhibition was 50.3% (active).
Next, `COc1cccc(NC2=NC3(CCCCC3)N=C(N)N2)c1`: -6.8% (inactive); `CC(=O)c1cccc(NC(=O)C(=O)Nc2cccc3ccccc23)c1`: -6.5% (inactive).
As for `N#Cc1c(N)n(CCNC(=O)c2ccccc2)c2nc3ccccc3nc12`, the figure is 24.7% (inactive).
With `O=C(NCc1ccccc1)C1=C[C@H](c2csc3ccccc23)C[C@H](OCCCCO)O1`, the inhibition was 53.9% (active).
Consider `CCOC(=O)c1cc2c(ccn2C)n1Cc1ccccc1Cl`, for which the inhibition is 50.5% (active).
Next, `CCn1cc(C(=O)N2CCn3c(nc4ccccc43)C2)c(=O)c2ccc(C)nc21`: -2% (inactive).
Next, `C/C(CC(=O)Nc1ccc(Cl)c(C(F)(F)F)c1)=N\NC(=O)c1cc2ccccc2cc1O`: -5.7% (inactive); `Cc1nn(-c2ccccn2)c2c1C(=O)C(Br)CC2` (centres undefined): 72.9% (active).
`O=C(NC(=S)Nc1cccc2cccnc12)c1ccccc1`: the inhibition was 10% (inactive).
As for `COc1ccc2[nH]c(=O)c(CNc3ccc(C)c(C)c3)cc2c1`, the inhibition is 48.9% (inactive).
As for `COC(=O)c1ccccc1NC(=O)c1ccc(-c2cccc(Cl)c2)o1`, the figure is 6.9% (inactive); as for `CNCc1ccccc1Sc1cccc(O)c1`, -1.7% (inactive); as for `O=C(CCC1CCCC1)Nc1nnc(-c2ccc3c(c2)OCO3)s1`, 1.1% (inactive).
In the case of `C=CCNC(=S)Nc1cccc2ccccc12`, the inhibition was 14.3% (inactive).
Next, `Cc1ccccc1NCc1ccccc1O`: 1.6% (inactive); `COc1ccc(C2C(C(=O)c3ccc(C)o3)=C(O)C(=O)N2c2cc(C)on2)cc1OC` (centres undefined): -22.3% (inactive); `CCOC(=O)c1nn(-c2ccc(C)c(C)c2)cc1O`: 12.2% (inactive).
As for `CC1(C)CC(=O)C(C2c3ccccc3Oc3ccccc32)C(=O)C1`, the figure is 52.9% (active); as for `NNC(=O)COc1cccc2cccnc12`, -9.1% (inactive).
Next, `COc1cc(C(=O)Oc2c(CN3CCOCC3)cc(Cl)c3cccnc23)cc(OC)c1OC`: 35.9% (inactive).
As for `O=C(NCc1ccccc1)C1=C[C@@H](c2ccc(C(F)(F)F)cc2)C[C@@H](OCc2ccc(CO)cc2)O1`, the inhibition was 50.2% (active).
As for `O=C(NC1CC1)C1=C[C@@H](c2ccc(Br)cc2)C[C@@H](OCCCCO)O1`, the figure is -2.7% (inactive); as for `OCCN1CCN(c2ncnc3nc[nH]c23)CC1`, 10.7% (inactive).
Next, `CC(=O)n1cc([C@H]2C=C(C(=O)NCc3ccccc3)O[C@@H](OCCCCO)C2)c2ccccc21`: 46.3% (inactive).

The inhibition is the relative decrease from the control value, in per cent.
